# PubChem BioAssay (NCI)
# Several values for one entry are separate records, joined by “and”; a condition that tells them apart may be missing. Identical values can stand only once. Compounds without any hit were thinned out: in the full panel of roughly 83,000, 20% have a hit.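 Interpretation: 100, growth as untreated; towards 0, rising growth inhibition; 0, no net growth; 0 to -100, cell death. Compounds scoring below 10 were considered active.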 Activity calls are given as the source filed them. Where a SMILES comes first, the peptide text is derived from it. [ ]: non-standard residue; d: D form. ξ: configuration not given here. ξV = CC(C)C(N)C(=O)O
# Tests used:
# Test in all cases: NCI-60 one-dose screen, 48 h (100 = growth as untreated, 0 = no growth, -100 = all killed)
# [1] = tested on: HCT-15 colon; details: 10 µM
# [2] = tested on: HT29 colon; details: 10 µM
# [3] = tested on: SNB-19 CNS; details: 10 µM
# [4] = tested on: U251 CNS; details: 10 µM unless noted
# [5] = tested on: SK-MEL-5 melanoma; details: 10 µM unless noted
# [6] = tested on: UACC-62 melanoma
# [7] = tested on: LOX IMVI melanoma; details: 10 µM unless noted
# [8] = tested on: SK-MEL-28 melanoma; details: 10 µM
# [9] = tested on: SNB-75 CNS; details: 10 µM
# [10] = tested on: PC-3 prostate; details: 10 µM
Compound,growth [1],growth [2],growth [3],growth [4],growth [5],growth ([6]; 10 µM),growth [7],growth [8],growth [9],growth [10],growth ([6]; 100 µM),growth ([6]; 50 µM)
CCN(CC)c1ccc(NC(C(=O)c2ccccc2)c2ccccc2)cc1 (stereo unspecified),-16.4% (active),12.4% (inactive),36.6% (inactive),-17.5% (active),78.8% (inactive),28.3% (inactive),-43.4% (active),16.9% (inactive),,,,
OC(CN1CCCC2CCCCC21)c1cc2ccccc2c2ccccc12 (stereo unspecified),22.5% (inactive),1.91% (active),43.6% (inactive),28.2% (inactive),-84.6% (active),,-19.9% (active),49.4% (inactive),,,,
Oc1ccc(N=Nc2ccccn2)c(O)c1,,21.6% (inactive),31.2% (inactive),24.2% (inactive),,-34.1% (active),8.85% (active),31.7% (inactive),54.6% (inactive),36.1% (inactive),,
CS(=O)(=O)OC1CC(n2ccc(=O)[nH]c2=O)OC1COC(c1ccccc1)(c1ccccc1)c1ccccc1 (stereo unspecified),,96.1% (inactive),99.8% (inactive),,,97.7% (inactive),,104% (inactive),,,,
CCCCCCCCCCCC[N+](C)(C)Cc1ccccc1,,5.91% (active),20.5% (inactive),17.3% (inactive),,-41.2% (active),25.9% (inactive),17.5% (inactive),,,,
CC1=CC(C)=Nc2ccc(Cl)cc2N1,,119% (inactive),106% (inactive),101% (inactive),,103% (inactive),91.4% (inactive),124% (inactive),,,,
O=[N+]([O-])C1=C(c2ccccc2)SC=C(c2ccccc2)S1,,69.8% (inactive),78.3% (inactive),51.5% (inactive),,54.5% (inactive),4.56% (active),88.2% (inactive),,,,
O=C(/C=C/c1cccnc1)c1ccccc1,,14.1% (inactive),82.8% (inactive),37.3% (inactive),,103% (inactive),27.5% (inactive),102% (inactive),,,,
COC1OCC(O)C(O)C1O (stereo unspecified),,104% (inactive),113% (inactive),94.5% (inactive),,105% (inactive),95.3% (inactive),106% (inactive),,92.4% (inactive),,
Cc1cc(O)c(C(C)C)cc1Cl,,103% (inactive),103% (inactive),101% (inactive),103% (inactive),103% (inactive),98.3% (inactive),105% (inactive),93.2% (inactive),,,
N=S(c1ccccc1[N+](=O)[O-])c1ccccc1[N+](=O)[O-],,-32.7% (active),108% (inactive),84.5% (inactive),,67.9% (inactive),3.28% (active),77.5% (inactive),,89.4% (inactive),,
CCCCCCCCCCCCSC(=NC)NC,,0.0905% (active) and 2.56% (active),42.6% (inactive) and 91.6% (inactive),8.04% (active) and 34.5% (inactive),-5.79% (active) and 69.5% (inactive),-58.4% (active) and 61.4% (inactive),-39.5% (active) and 26.8% (inactive),26.8% (inactive) and 68.5% (inactive),,,,
O=C1NC(=O)c2cc([N+](=O)[O-])ccc21,,109% (inactive),109% (inactive),109% (inactive),,102% (inactive),104% (inactive),120% (inactive),,,,
CC(C)C1=C(O)C2=C(C(=O)C1=O)C1(C)CCCC(C)(C)C1CC2O (stereo unspecified),,,,,,,,,,,-73.2% (active) and -96.5% (active),
CSC1SCC2C(=O)N(C)C(C(C)C)C(=O)OCC(NC(=O)c3cnc4ccccc4n3)C(=O)NC(C)C(=O)N(C)C1C(=O)N(C)C(C(C)C)C(=O)OCC(NC(=O)c1cnc3ccccc3n1)C(=O)NC(C)C(=O)N2C (stereo unspecified),,2.66% (active),-13.3% (active),5.23% (active),,-77% (active),3.98% (active),-13.9% (active),,,,
CC(C)(C)CC(C)(C)c1ccc(OCCO)cc1,,99.3% (inactive),106% (inactive),104% (inactive),,106% (inactive),99.1% (inactive),141% (inactive),,117% (inactive),,

Compound,growth [1],growth [2],growth [3],growth [4],growth [5],growth ([6]; 10 µM),growth [7],growth [8],growth [9],growth [10],growth ([6]; 100 µM),growth ([6]; 50 µM)
O=C1C=CC(=CC=C2C=CN(CCCCCCCCCCCO)C=C2)C=C1,,22.5% (inactive),,25% (inactive),,29.6% (inactive),18.8% (inactive),37.6% (inactive),53.4% (inactive),17.5% (inactive),,
CCN1/C(=C/C=C/C=C/c2sc3ccccc3[n+]2CC)Sc2ccccc21,,-66.1% (active),-5.19% (active),-6.94% (active),,-74.6% (active),-57.5% (active),-56.6% (active),,7.09% (active),,
CC[N+](CC)=c1ccc2nc3c(cc(N)c4ccccc43)oc-2c1,,5.58% (active),-64.3% (active),-76.1% (active),,-79.9% (active),-58.7% (active),-61.8% (active),,,,
COc1c(O)cc2oc3cc(O)c(CC=C(C)C)c(O)c3c(=O)c2c1CC=C(C)C,,27.6% (inactive),96.4% (inactive),47.9% (inactive),,,0.237% (active),87.8% (inactive),,41.1% (inactive),,
Cc1cc(NS(=O)(=O)c2ccc(N=Nc3cc(N=Nc4ccc(S(=O)(=O)Nc5cc(C)nc(C)n5)cc4)c4c(NC(=O)C(Cl)Cl)cccc4c3OC(=O)C(Cl)Cl)cc2)nc(C)n1 (tested in a mixture with another compound),,118% (inactive),97.4% (inactive) and 95.7% (inactive),97.5% (inactive) and 97.7% (inactive),,99.8% (inactive) and 95.8% (inactive),92.6% (inactive) and 104% (inactive),111% (inactive),,97.4% (inactive) and 106% (inactive),,
CCCCCCCCCCCCCCCCCCOCC(COP(=O)([O-])OCC[N+](C)(C)C)OC (stereo unspecified),,37.7% (inactive),80.8% (inactive),72.4% (inactive),62.5% (inactive),73.3% (inactive),84.6% (inactive),,,29.5% (inactive),,
COC(=O)C1=COC(C)C2C[n+]3ccc4c([nH]c5ccccc54)c3CC12 (stereo unspecified),,99.4% (inactive) and 81.3% (inactive),101% (inactive) and 90.3% (inactive),101% (inactive) and 88.4% (inactive),,91.1% (inactive) and 83.1% (inactive),98.9% (inactive) and 98% (inactive),106% (inactive) and 103% (inactive),83.3% (inactive) and 92.8% (inactive),,52.7% (inactive) and 32.5% (inactive),
Nc1ccc2cc3ccc(N)cc3nc2c1,,105% (inactive) and 4.36% (active),108% (inactive) and 30.4% (inactive),104% (inactive) and 8.67% (active),,109% (inactive) and -35.5% (active),105% (inactive) and -30.1% (active),108% (inactive) and -6.93% (active),101% (inactive),,,
O=C(/C=C/c1ccccn1)c1ccccc1,,-67.2% (active),61.8% (inactive),-31.4% (active),,82.4% (inactive),-31.2% (active),100% (inactive),,,,
CO[C@H](C(=O)[C@@H](O)[C@@H](C)O)[C@@H]1Cc2cc3cc(OC4CC(OC5CC(O)C(O)C(C)O5)C(O)C(C)O4)c(C)c(O)c3c(O)c2C(=O)[C@H]1OC1CC(OC2CC(OC3CC(C)(O)C(O)C(C)O3)C(O)C(C)O2)C(O)C(C)O1 (stereo partly specified),,0.182% (active),13.3% (inactive),9.37% (active),,-58.6% (active),7.02% (active),,,,,
Clc1cc(Cl)c(Cl)nn1,,99.2% (inactive),94.2% (inactive),81.1% (inactive),103% (inactive),88.7% (inactive),95.7% (inactive),116% (inactive),,,,
O=C1C=C(O)c2ccccc2C1=O.[Ag],,81.9% (inactive),102% (inactive),,,108% (inactive),,92.3% (inactive),,,,
COc1cccc2c1C(=O)c1c(O)c3c(c(O)c1C2=O)C[C@@](O)(C(C)=O)C[C@@H]3OC1CC(N)C(O)C(C)O1 (stereo partly specified),,1.89% (active),-9.95% (active),3.16% (active),,-71.8% (active),1.63% (active),-51% (active),,-25.8% (active),,-98.9% (active) and -100% (active)
CC(C)C(NC(=O)CN)C(=O)O (stereo unspecified) (H-Gly-[ξV]-OH),,101% (inactive) and 100% (inactive),106% (inactive),102% (inactive) and 98.9% (inactive),,104% (inactive) and 94.5% (inactive),101% (inactive) and 102% (inactive),109% (inactive) and 107% (inactive),104% (inactive) and 84.7% (inactive),,,
CCCCCCCCCCSC(=N)N,,-27.7% (active),66.8% (inactive),5.37% (active),50.7% (inactive),-35% (active),47.8% (inactive),89.3% (inactive),,,,
CN(C)C(=S)SC(=S)N(C)C,,82.2% (inactive) and 59.8% (inactive),98.7% (inactive) and 109% (inactive),96.1% (inactive) and 97.1% (inactive),,92.1% (inactive) and 103% (inactive),99.8% (inactive) and 90.9% (inactive),105% (inactive) and 104% (inactive),97.2% (inactive) and 89.7% (inactive),,,
